About 83,000 compounds went through this panel and 20% of them were active in at least one assay; those are over-represented in the sample as a whole.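 Activity criterion: percent growth below 10, measured after cells in 96-well plates were exposed to a single compound concentration for 48 hours.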 The source made the active and inactive calls.
What follows are compounds tested on PC-3 prostate (assay: NCI-60 one-dose screen, 48 h (100 = growth as untreated, 0 = no growth, -100 = all killed)). Details: 10 µM.
Protocol: Growth inhibition of the PC-3 human tumor cell line is measured as a screen for anti-cancer activity. Cells are grown in 96 well plates and exposed to the test compound for 48 hours. Compounds are tested at a single concentration, which is 10^-5 M for most compounds. The reported endpoint is percent growth (GI% or GIPRCNT), where numbers from 0 - 100% represent growth inhibition, and numbers from -100% - 0 represent cell death. For example, a value of 40 represents 60% growth inhibition. A value of 0 means no net growth occurred over the course of the experiment. A value of -40 indicates 40% of cells at the beginning of the experiment died by the end of the experiment. A value of -100 means all cells are dead at the end of the experiment.
NCI-60 Human Tumor Cell Lines Screen was performed using the standard one-dose NCI protocol, which is described in more detail at https://dtp.cancer.gov/discovery_development/nci-60/default.htm.
Compounds with GIPRCNT values below 10 were considered active. Activity score was based on GIPRCNT using the following formula: […]
Score is 0 for GIPRCNT values of 100 or above, 50 for GIPRCNT values of 0, and 100 for GIPRCNT values of -100.

Row | SMILES | growth
1 | Cc1ccc(-c2nc(/C=C3/C(=O)N(C)c4ccc(F)cc43)c3ccccn23)cc1 | 113% (inactive)
2 | c1ccc2c(c1)oc1c3cccnc3ccc21 | 79.3% (inactive)
3 | O=C1/C(=C\c2ccc(Cl)cc2)CN(C(=O)c2ccccc2)C/C1=C\c1ccc(Cl)cc1 | 25.8% (inactive)
4 | COc1ccc(-c2nc(-c3nc4cc(Cl)c(Cl)cc4[nH]3)c3ccccn23)cc1 | 57% (inactive)
5 | CCCCCCCCCCCCC1C/C=C\CCCC(=O)O1 (stereo not given) | 112% (inactive)
6 | Cc1cc(C)c2c(n1)sc1c(Nc3ccc(Cl)cc3)ncnc12 | 49.2% (inactive)
7 | CC(=O)C1CCC2C3CC(F)C4=CC(=O)CCC4(C)C3C(O)CC12C (stereo not given) | 90.6% (inactive)
8 | COc1cc(-c2cc(/C=C/C(=O)c3ccc(F)c(F)c3)[nH]n2)cc(OC)c1OC | 11.7% (inactive)
9 | COc1ccc(-c2nc(-c3nc4ccc(Cl)cc4[nH]3)c3ccccn23)cc1 | 55.9% (inactive)
10 | COc1ccc2c(c1)N(CCO)C1=C(C(=O)OC1)C2c1ccc(OC)c(OC)c1 (stereo not given) | 38% (inactive)
11 | O=C(/C(=C/c1ccccc1)CN1CCCCC1)c1ccccc1 | -9.65% (active)
12 | O=C(CCCCCCC(=O)Nc1cccnc1)NO | 26.3% (inactive)
13 | COc1ccc(-c2cc(-c3ccc(N(C)C)cc3)c(C#N)c(N3CCCC3)n2)cc1 | 82.2% (inactive)
14 | N=C(N)c1ccc(-c2ccc(-c3cccs3)s2)s1 | 5.1% (active)
15 | O=S(=O)(NCCCNc1nccc(-c2c(-c3ccc(F)cc3)nc3sccn23)n1)c1ccc(F)cc1 | 32.3% (inactive)
16 | Cc1ncc(-c2ccoc2)c(NC2CCCCCC2)n1 | 105% (inactive)
17 | CC(C)(C)c1cc(Br)cc(C(C)(C)C)c1O | 94.4% (inactive)
18 | COc1ccc2c(c1)nc(N)c1c3cccnc3cn21 | 20.6% (inactive)
19 | COc1ccc2c(c1)[n+]([O-])c(C#N)c(NC(=O)c1ccco1)[n+]2[O-] | 179% (inactive)
20 | CCOC(=O)C1CCc2c(ccc3ccccc23)N1CCC#N (stereo not given) | 84.9% (inactive)

Row | SMILES | growth
21 | COc1ccc(Oc2nc(NC3CCCC3)nc(Sc3ccc(OC)cc3)n2)cc1 | 43% (inactive)
22 | N#Cc1cc(-c2cc3ccccc3o2)oc1N | -24.5% (active)
23 | CCOCC(=O)C(C#N)c1ccc(Cl)c(Cl)c1 (stereo not given) | 87% (inactive)
24 | CC(=O)/C(=C/c1ccccc1)C(=O)CC(C)C | 83.7% (inactive)
25 | Cn1c([N+](=O)[O-])cnc1/C=C1\Oc2ccc(Cl)cc2C1=O | -17.9% (active)
26 | O=C(Nc1ccc(Cl)cc1)N1NC(c2ccc(Cl)cc2)C=C1c1ccccc1 (stereo not given) | 107% (inactive)
27 | O=[P@@]1(c2ccccc2)O[C@H](COCc2ccccc2)[C@@H](OCc2ccccc2)[C@H](OCc2ccccc2)[C@H]1O | 78.7% (inactive)
28 | c1ccc(CNc2ncnc3scc(-c4cccs4)c23)nc1 | 58.6% (inactive)
29 | N#Cc1c(C#N)c(SSc2c(C#N)c(C#N)c(N)n2-c2ccccc2)n(-c2ccccc2)c1N | 49% (inactive)
30 | Nc1ccc2c(c1)Cc1cc(N)c(Br)cc1-2 | 96.9% (inactive)
31 | CC(=O)c1cc(Cl)ccc1O | 91.1% (inactive)
32 | CC(=O)c1nc2ccccc2n1CCN1CCN(C)CC1 | 33.4% (inactive)
33 | COc1ccc(C2=NN(C(=O)c3ccc(S(C)(=O)=O)cc3)C(c3ccc(OC)c(OC)c3)C2)c(OC)c1 (stereo not given) | 90.9% (inactive)
34 | CO/N=C(/C(=O)NC1C(=O)N2C(C(=O)O)=C(COC(N)=O)CSC12)c1ccco1 (stereo not given) | 101% (inactive)
35 | CC(C)=NNc1ncnc2c1ncn2C1OC(CO)C(O)C1O (stereo not given) | 17.7% (inactive)
36 | COc1ccc(-c2nsc3c2NC(=O)CC3c2ccc(F)cc2)cc1 (stereo not given) | 39.1% (inactive)
37 | COc1ccc(-c2nn(-c3cccc(NC(=O)Nc4ccc(Cl)c(C(F)(F)F)c4)c3)cc2-c2ccncc2)cc1Cl | 2.84% (active)
38 | C/C(=N\Nc1nc2ccccc2s1)c1ccncn1 | 27.3% (inactive)
39 | CSc1nc(=O)n(Cc2ccc(F)cc2)c(=O)n1Cc1ccc(C)cc1 | 88.5% (inactive)
40 | COc1cc(C2CC(c3ccc(Nc4ccnc5cc(Cl)ccc45)cc3)=NN2c2ccc(Cl)cc2)cc(OC)c1OC (stereo not given) | 36.4% (inactive)
